Results filed as inconclusive are left out. The source made the active and inactive calls. Calls follow the shape of the dose curve; as a rule, active = well fitted inhibition curve with a large enough effect; inconclusive = small, poorly fitted or top-dose-only effect; inactive = no such curve, though single readings can be large or run the other way.

This experiment in a line: Counterscreen for APE1 Inhibitors: Fluorescent Dye Displacement Validation Assay (AID 1707). The note with it: fluorescent dye displacement from DNA; series mostly up to 57.1 µM. An excerpt:
In order to distinguish true inhibitors of DNA-processing enzymes from promiscuous DNA-binding compounds among screening assay hits, we developed a homogeneous and miniaturized assay based on fluorescent dye displacement test as originally described by Tse and Boger (Accounts of Chemical Research (2004) 37: 61-69). The assay is based on the strong enhancement of fluorescence when Thiazole Orange (ThO) binds to double-stranded DNA: conversely, in the presence of a DNA-binding compound, Thiazole Orange is displaced from the DNA and its fluorescence is reduced.
Buffer. 50 mM Tris-HCl (pH7.5) containing 50mM NaCl, 2 mM MgCl2, and 0.01% Tween-20.
Buffer containing 250 nM ThO in columns 3 and 4 as negative control (no dsDNA).
Reaction mixture: 250 nM ThO and 50 nM dsDNA at final concentration dispensed throughout the plate: in columns 1, 2, 5-48. Column 1 is neutral (100% activity).
5''TAMRA- TC ACC FTC GTA CGA CTC
3'' AG TGG GAG CAT GCT GAG
where F denotes tetrahydrofuran.
Control: Pintool transfer of control compound WB64 (W4761, Sigma-Aldrich) to column 2 of all assay plates as a two-fold 16-point dilution in duplicate (concentration range 5.75 uM - 0.175 nM).
Four uL of reaction mixtures were dispensed to 1536-well Greiner black solid bottom plates. Compounds (23 nL) were transferred […] in order to measure the endpoint fluorescence using 480 nm excitation and 540 nm emission fluorescence protocol.
With `Brc1ccc([C@H]2CN3CCSC3=N2)cc1`, the outcome was inactive.
For `Cn1cnc2c(NCc3ccccc3)nc(NCCO)nc21`, the molecule was called inactive.
Regarding `CN(C)c1cc2c(Nc3ccc4c(cnn4Cc4ccccc4)c3)ncnc2cn1`, the molecule was called inactive.
Consider `COc1ccccc1N1CCN(CCN2C(=O)CC3(CCCC3)CC2=O)CC1`, for which the outcome was inactive.
As for `C[C@]12CCC(=O)C=C1CC[C@@H]1[C@@H]2[C@@H](O)C[C@@]2(C)[C@H]1CC[C@]2(O)C(=O)COC(=O)CCC(=O)O`, the molecule was classed as inactive.
For `NC(N)=NCCCCN=C(N)N`, the result was inactive.
On to `COc1cccc2c1[C@@H]1CN(CCCCn3c(=O)[nH]c4c(sc5ncc(-c6ccccc6)nc54)c3=O)C[C@@H]1CO2`, for which the molecule was called inactive.
As for `C[N+](C)(C)CCO`, the entry is “inactive”; as for `O=C1NC(c2cccc([N+](=O)[O-])c2)=CCN1c1ccccc1O`, “inactive”.
For the molecule `CC(C)N(CCC(=O)c1ccc2ccccc2c1)Cc1ccccc1`, the call was inactive.
